This is part of a sample that, as a whole, favours compounds with a hit. Of some 83,000 tested, about 20% had one in any assay.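 The test compound was applied at a single concentration to cells in 96-well plates for 48 hours, and percent growth was recorded.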 The source made the active and inactive calls.

The subject of this assay is TK-10 renal. In words: NCI-60 one-dose screen, 48 h (100 = growth as untreated, 0 = no growth, -100 = all killed). The note with it: 10 µM unless noted. On the procedure: Growth inhibition of the TK-10 human tumor cell line is measured as a screen for anti-cancer activity. Cells are grown in 96 well plates and exposed to the test compound for 48 hours. Compounds are tested at a single concentration, which is 10^-5 M for most compounds. The reported endpoint is percent growth (GI% or GIPRCNT), where numbers from 0 - 100% represent growth inhibition, and numbers from -100% - 0 represent cell death. For example, a value of 40 represents 60% growth inhibition. A value of 0 means no net growth occurred over the course of the experiment. A value of -40 indicates 40% of cells at the beginning of the experiment died by the end of the experiment. A value of -100 means all cells are dead at the end of the experiment.
NCI-60 Human Tumor Cell Lines Screen was performed using the standard one-dose NCI protocol, which is described in more detail at https://dtp.cancer.gov/discovery_development/nci-60/default.htm.
Compounds with GIPRCNT values below 10 were considered active. Activity score was based on GIPRCNT using the following formula: […]
Score is 0 for GIPRCNT values of 100 or above, 50 for GIPRCNT values of 0, and 100 for GIPRCNT values of -100.
With `Nc1ccc(Br)cc1C(F)(F)F`, the growth is 108% (inactive).
The result for `CCN(CC)CCCNc1cc(OC)c(OC)c2cccnc12` reads 98.9% (inactive); that for `Nc1nc(C(=O)N/N=C/c2ccc(F)cc2)nn1-c1ccc(S(N)(=O)=O)cc1`, 99.4% (inactive); that for `O=S(O)c1cc(Cl)cc(Cl)c1OCc1ccccc1`, 101% (inactive).
Regarding `O=C1C=C(SCCO)C(=O)c2ccccc21`, the growth is 95.9% (inactive).
On to `Cc1nc([P+](c2ccccc2)(c2ccccc2)c2ccccc2)c(N2CCCCC2)o1`, for which the growth was 53.6% (inactive).
With `O=C(/C=C/C12c3ccccc3C(c3ccccc31)C1C(=O)NC(=O)C12)c1ccc(Cl)cc1Cl` (stereo not given), the growth is 22.4% (inactive).
For `O=C(NCCNC(c1ccccc1)C(NCCNC(=O)c1ccccc1)c1ccccc1)c1ccccc1` (stereo not given), the growth is 97.5% (inactive).
Turning to `CNC(=O)Nc1ccc(-c2ccc3ncnc(Nc4cccc(Cl)c4)c3c2)cc1`, the growth is -3.72% (active).
Next, `CCOC(=O)NC(=S)n1oc(=O)c2ccccc21`: 109% (inactive); `CCN1CCN(CCNc2nccc(-c3c(-c4ccc(F)c(O)c4)nc4occn34)n2)S1(=O)=O`: 44.9% (inactive); `CNC(=O)c1cc(Oc2ccc3c(c2)sc2nc(-c4cc(C(F)(F)F)cc(C(F)(F)F)c4)cn23)ccn1`: 36% (inactive).
Take `COc1ccc2cc(C(=O)N3CCC([C@@H](C)C(=O)NCc4ccc5c(c4)OCO5)CC3)[nH]c2c1`: the growth is 27.1% [50 µM] (inactive).
On to `CCCOC(=O)Nc1nc2ccc(SCC)cc2s1`, for which the growth is 84.9% (inactive).
As for `CC(=O)O[C@H]1CC[C@]2(C)[C@H]3CC=C4[C@@H]5CC(C)(C)CC[C@]5(C(=O)N5CCN(CCC#N)CC5)CC[C@@]4(C)[C@]3(C)CC[C@H]2C1(C)C`, the growth was 54.1% (inactive).
Next, `COC1C(O)CC(OC2CC(OC3CC(O[C@@H]4C(=O)c5c(cc6cc(OC7CC(OC8CC(O)C(O)C(C)O8)C(O)C(C)O7)c(C)c(O)c6c5O)CC4[C@H](OC)[C@@H](O)C(C)=O)OC(C)C3O)OC(C)C2O)OC1C` (stereo not given in full): -1.06% (active); `COCCn1cc(-c2nc(-c3cn(CCOC)c4ncccc34)cs2)c2cc(F)ccc21`: 28.2% (inactive).
With `Oc1ccc(-c2nc3ccc4[nH]ncc4c3c3c2CCCC3)c(F)c1`, the growth is 29.2% (inactive).
As for `COc1cc2c(c(OC)c1OC)CCC(c1cccc(C(=O)Nc3ccc(Br)cc3)c1)O2` (stereo not given), the growth was 77.4% (inactive).
For the compound `COC(=O)/C=C1/SC(=Nc2ccc(F)cc2)N(CCc2c[nH]c3ccc(O)cc23)C1=O`, the growth is 84% (inactive).
The result for `O=c1cc(C(F)(F)F)c2cc(-c3cc4ccccc4c(=O)o3)c(O)cc2o1` reads 103% (inactive).
Next, `C#Cc1cccc(NC(=O)C2CCCCN2C(=O)CCl)c1` (stereo not given): 9.36% [8.25 µM] (active); `CCOC(=O)C1=C(c2ccccc2)N=C2N(c3ccccc3)N=C(C(C)=O)N2C1c1ccc(F)cc1` (stereo not given): 104% (inactive).
The result for `CS(=O)(=O)Nc1cc(-c2ccc3ncnc(Nc4ccc5c(cnn5Cc5ccncc5)c4)c3c2)cnc1Cl` reads 39.1% (inactive); that for `CCN(CC)CCOc1ccc2ccc(=O)oc2c1`, 97.7% (inactive).
For `COc1ccc(N=C2NN=C(c3c[nH]c4ccccc34)CS2)cc1OC`, the growth is 96% (inactive).
Next, `CCCCCCCCCCCCCCCCCCOc1ccccc1CC(=O)NCC[N+](C)(C)C`: -21.4% (active).
The result for `c1cc(OCCN2CCCC2)ccc1CNc1ccc2nc(CCC3CCCCC3)[nH]c2c1` reads 95.1% (inactive).
Next, `COc1ccc(OC)c(Nc2nnc(-c3cc(OC)c(OC)c(OC)c3)o2)c1`: 103% (inactive).
In the case of `N[C@@H]1CCC[C@H]1NCCCCN1C(=O)c2cccc3cc([N+](=O)[O-])cc(c23)C1=O`, the growth was 44.1% (inactive).
The result for `COc1ccc2c(c1)CC[C@@H]1[C@@H]2CC[C@]2(C)C3C(=CC(COC(C)=O)C4C(=O)N(c5ccc(Cl)cc5)C(=O)C43)C[C@@H]12` (stereo not given in full) reads 120% (inactive).
The result for `O=C1OCC2=C1C(c1ccccc1)c1cc3c(cc1N2CCO)OCCO3` (stereo not given) reads 63.5% (inactive); that for `COC1C(O)CC(OC2CC(OC3CC(O[C@@H]4C(=O)c5c(cc6cc(OC7CC(OC8CC(O)C(O)C(C)O8)C(O)C(C)O7)c(C)c(O)c6c5O)CC4[C@H](OC)C(=O)O)OC(C)C3O)OC(C)C2O)OC1C` (stereo not given in full), 34.1% (inactive); that for `COc1ccc(/C=N/NC(=O)Cn2c(-c3ccc(S(C)(=O)=O)cc3)nc3ccccc32)cc1`, 109% (inactive).
The result for `Cc1ccc2c(c1)=C/C(=C\c1cc(-c3ccccc3)[nH]c1O)C(=O)N=2` reads 68.3% (inactive); that for `Cc1ccc(OCCOCCOCCOc2ccc(C)n(O)c2=S)c(=S)n1O`, 64% (inactive).
For `C=CN(C(=O)N1CCN(c2cc3c(cc2F)c(=O)c(C(=O)O)cn3C2CC2)CC1)c1nc(-c2ccc(Cl)cc2)cs1`, the growth is 83.6% (inactive).
In the case of `C=C(C)[C@@H]1CC[C@]2(CO)CC[C@]3(C)[C@H](CC[C@@H]4[C@@](C)(CCCN)[C@H](C(=C)C)CC[C@]43C)[C@@H]12`, the growth was -62.9% (active).
`COc1ccccc1/C=C/C(=O)Nc1ccc(F)cc1`: the growth was 128% (inactive).
As to `COc1ccc(/C=N/Nc2c3ccccc3nc3ccccc23)cc1`, the growth is 107% (inactive).

The values are drawn from PubChem BioAssay (NCI).
